TROY NFkB inh = inhibitors of TROY-driven NF-kB signaling, primary screen, Q293 LMP1-TROYcd cells, NF-kB luciferase, uHTS | 360,000 compounds, 0.98% hits | Q293 LMP1-TROYcd NF-kB luciferase reporter, 4 h | inhibition, % at 10 µM;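 active = compounds whose plate-normalised and pattern-corrected inhibition of the luciferase reporter signal at the single screening dose is 50% or more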
EBV LMP1 NFkB = EBV LMP1-driven NF-kappaB luciferase reporter inhibitors, primary screen, cell-based, luminescence, single point. AID 504558, 2011. LMP1-induced NF-kappaB luciferase reporter cells. 350,000 compounds, 0.69% hits. inhibition, % at 12.5 µM; in the data active = inhibition above about 41%; inconclusive = no clear call, values can overlap the other calls;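 note: 0% = neutral control wells and 100% = reference inhibitor control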
EWS-Fli block = EWS/Fli-driven NR0B1 reporter inhibitors, primary screen, A673 cells, NR0B1 luciferase, luminescence, MLPCN library | viability-normalised | inhibition, % at 12.6 µM | 350,000 compounds, 0.67% hits | AID 651661, 2012;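 active = mean inhibition of at least 50% after viability correction, with every replicate also passing that limit; inconclusive = mean reaches 50% but only one of two replicates passes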;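 note: firefly luciferase signal divided by Alamar Blue viability fluorescence both relative to DMSO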
TWEAK-Fn14 inh = inhibitors of TWEAK-Fn14 signaling, primary screen, luciferase reporter cells, uHTS; 360,000 compounds, 2% hits; inhibition, % at 10 µM; TWEAK-stimulated Fn14 reporter cells, luciferase luminescence, 8 h; in the data active = inhibition above about 50%
LGR2 antag = inhibitors of bursicon-induced LGR2 CRE-luciferase signal, primary screen, cell-based, HEK293, CRE-luciferase reporter, bursicon stimulation. Drosophila bursicon receptor LGR2 (rickets). bursicon-stimulated, 4 h. inhibition, % at 9.99 µM. 380,000 compounds, 0.35% hits;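 active = drop in luminescence signal, shown as inhibition above about 50% in the replicate tests, limit read from the data, passing the limit was not always enough; inconclusive = probably only some replicates passing the limit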;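 note: agonist challenge used bursicon conditioned medium at about half maximal strength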
DNA binder FP = DNA binders by acridine orange displacement, dose response, counter-screen for EWS/Fli inhibitor project, biochemical, fluorescence polarization, cherry-pick. AC35, µM (highest dose often 68 µM), inactives show at the highest dose activity change, negative = DNA binding. 640 compounds, 2% hits. salmon sperm DNA acridine orange fluorescence polarization. shares compounds with EWS-Fli block. AID 720586, 2013;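 active = fitted curve reaches a 35% signal fall AC35 below twice the sample's top valid tested dose, actives reach about 48 µM in these data; inactive = the rest, including activity in the rising direction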;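 note: lower polarization ratio signals compound binding to DNA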
Starred values were filed as active, the others as inactive; ? = inconclusive; . = no result shown. Only some compounds are listed: those with a hit (about 2.6% of all), similar ones and a draw of the others.

SMILES	TROY NFkB inh	EBV LMP1 NFkB	EWS-Fli block	TWEAK-Fn14 inh	LGR2 antag	DNA binder FP
O=C(Nc1ccc2c(c1)[C@@H]1C[C@H](CC(=O)N3CCc4ccccc4C3)O[C@H](CO)[C@@H]1O2)NC1CCCC1	.	.	-4.5	.	0.2	.
CNC[C@@H]1Oc2c(NC(=O)Nc3ccc4c(c3)OCO4)cccc2C(=O)N([C@H](C)CO)C[C@@H]1C	.	.	-4.3	.	-21.4	.
CNC[C@H](CC1CCCCC1)NC[C@H](CO)NCCc1cccc(C(F)(F)F)c1	-15.6	-12.6	60.7*	-22.5	?	-8.5%
COc1ccc(-c2ccc3c(c2)[C@@H]2[C@@H](CCN2S(=O)(=O)c2ccccc2C)[C@@H](CO)N3C)cc1	.	.	6.1	.	5.6	.
CO[C@H]1CN(C)C(=O)c2cc(NC(C)=O)ccc2OC[C@@H](C)N(Cc2cccc(F)c2)C[C@H]1C	.	.	-2.0	.	-2.8	.
C[C@H](CO)N1C[C@H](C)[C@H](CN(C)Cc2ccc(C(=O)Nc3ccccc3N)cc2)OCCCC[C@H](C)Oc2ccc(NC(=O)C3CCCCC3)cc2C1=O	.	.	-1.2	.	-34.3	.
COc1cccc(OC)c1C(=O)Nc1cc(C)nn1-c1nc2ccccc2[nH]1	29.8	17.6	58.5*	38.1	6.0	2.3%
O=c1oc2cc(O)c(Cl)cc2c2ccccc12	-4.4	9.4	.	5.0	-5.0	.
CCCC[C@@H]1Cc2[nH][nH]c(=O)c2[C@H](c2ccc3ccccc3c2)O1	-10.7	.	52.4*	17.1	-6.9	2.8%
CCOC(=O)N1CCN(C(=O)c2ccc(NS(C)(=O)=O)cc2)CC1	-2.4	-0.3	-14.5	17.0	5.5	.
Cc1ccsc1/C=N/Nc1ccc(C(=O)O)cc1	48.8	22.4	70.8*	99.2*	68.8*	5.2%
CN(C)c1nc2c(N)ncnc2n1C1OC(CO)C(O)C1O (stereo not drawn)	11.7	0.0	5.5	3.8	22.7	.
CCOc1cc2[nH]c(=S)n(Cc3ccc(C(=O)NCCN(CC)CC)cc3)c(=O)c2cc1OCC	0.8	0.4	57.7*	-3.7	-11.3	2.7%
C[C@@H]1CN([C@@H](C)CO)C(=O)c2cc(C#CC3(O)CCCC3)cnc2O[C@H]1CN(C)C	.	.	-14.5	.	3.8	.
COc1ccc(C2=Nn3c(nnc3-c3ccccc3OC)SC2)cc1OCC1CC1	49.0	15.1	61.9*	-6.6	34.8	-14.2%
O=C1C(=O)N(Cc2cccs2)c2ccccc21	-16.5	1.2	65.5*	-15.8	16.1	-9.3%
N#Cc1c(N)n(CCOC(=O)c2cccc([N+](=O)[O-])c2)c2nc3ccccc3nc12	23.4	0.1	.	-7.5	.	.
COc1ccccc1-c1cnc2c(c1)C(=O)N([C@H](C)CO)C[C@H](C)[C@H](CN(C)C(=O)c1ccncc1)O2	.	.	0.2	.	2.3	.
CC(C)N1C/C(=C/c2ccsc2)C(=O)/C(=C/c2ccsc2)C1	18.3	-88.2	71.9*	14.2	17.3	-27.2%
CCc1cccc(CC)c1NC(=O)CSc1nc2ccc(N3C(=O)C4C5C=CC(C5)C4C3=O)cc2s1 (stereo not drawn)	19.9	8.3	.	13.9	.	.
Oc1cccc(-c2nnc(-c3cccc(O)c3)nn2)c1	26.9	36.5	72.2*	84.5*	83.6*	-9.9%
CC(=O)Nc1cc2nn(-c3ccccc3)nc2cc1Cl	-26.5	-18.2	.	27.6	.	.
CN(C)S(=O)(=O)Oc1ccc(C(=O)Nc2cccc(Cl)c2)cc1	-38.2	-13.3	-81.9	-50.8	-95.6	.
O=C(/C=C/c1cc(Br)ccc1O)c1ccco1	32.9	17.6	58.9*	62.3*	27.3	-16.7%
COC(=O)c1cccc(NC(=O)NC(=O)c2ccc(Cl)cc2)c1	-31.4	25.4	86.7*	-12.2	-6.1	-7.3%
SMILES	TROY NFkB inh	EBV LMP1 NFkB	EWS-Fli block	TWEAK-Fn14 inh	LGR2 antag	DNA binder FP
CCC1N=C(SC)NC(C)=C1C(=O)c1ccccc1 (stereo not drawn)	1.8	-9.2	-0.1	-11.0	-10.8	.
C[C@@H]1CN([C@@H](C)CO)C(=O)Cc2cc(NC(=O)Nc3ccc(F)cc3)ccc2O[C@H]1CN(C)CC1CC1	.	.	-3.3	.	21.4	.
C[C@H]1O[C@@H](O[C@H]2[C@@H](O)C[C@H](O[C@H]3[C@@H](O)C[C@H](O[C@H]4CC[C@@]5(C)[C@H](CC[C@@H]6[C@@H]5C[C@@H](O)[C@]5(C)[C@@H](C7=CC(=O)OC7)CC[C@]65O)C4)O[C@@H]3C)O[C@@H]2C)C[C@H](O)[C@@H]1O	52.5*	81.5*	65.8*	68.6*	84.5*	-3.7%
COc1cc(C=C2C(=O)c3ccccc3C2=O)ccc1O	2.7	-7.1	13.0	4.5	-6.6	.
CCc1ccc(Cn2ncc3c(C(=O)O)cc(C)nc32)cc1	3.6	3.1	75.4*	11.4	-12.5	9.5%
Cc1[nH][nH]c(=O)c1C(c1c(C)[nH][nH]c1=O)c1cn(Cc2ccc(Cl)c(Cl)c2)c2ccccc12	22.0	16.3	53.0*	20.4	-1.5	2.4%
CCCCC(=O)Nc1ccccc1C(=O)OCC(=O)c1ccc2c(c1)OCCO2	13.2	-8.8	.	10.2	1.8	.
CNC[C@H](CC1CCCCC1)NC[C@H](CO)NCC1(c2ccccc2)CC1	5.5	-8.6	8.6	-1.7	9.6	.
O=C(Nc1ccccc1)c1ccc(F)c(S(=O)(=O)N2CCOCC2)c1	-4.8	1.0	.	0.6	.	.
Cc1csc(NC(=O)c2ccccc2C(=O)O)n1	6.3	-1.3	.	-5.4	.	.
COC(=O)c1c(C)[nH]c(/C=N/Nc2ccccc2)c1C	8.2	-11.7	54.0*	1.1	.	-16.7%
COC(=O)C[C@@H]1CC[C@H]2[C@H](COc3ccc(NC(=O)Nc4cc(C)cc(C)c4)cc3C(=O)N2C)O1	.	.	64.3*	.	9.1	2.4%
O=C(NC(=O)c1ccccc1)Nc1ccccc1	10.4	22.2	55.8*	71.7*	37.0	-13.0%
Nc1ccn([C@@H]2O[C@H](CO)[C@@H](O)C2O)c(=O)n1 (stereo partly drawn)	22.7	46.7*	50.5*	-43.8	27.5	-7.4%
COC(=O)C[C@H]1CC[C@@H]2[C@H](COc3ccc(NC(=O)Nc4cccc(Cl)c4)cc3C(=O)N2C)O1	.	.	60.2*	.	27.0	-3.7%
O=C(Nc1ccc(NC(=O)c2cc3ccccc3o2)cc1)c1ccc2c(c1)OCCO2	26.4	19.4	58.5*	-22.2	1.0	-1.5%
C[C@@H]1CN([C@H](C)CO)S(=O)(=O)c2ccc(C#CC(C)(C)O)cc2O[C@@H]1CN(C)Cc1ccc(-c2ccccc2)cc1	.	.	26.8	.	28.5	.
O=C1CCCC2=C1C(c1ccccn1)Nc1ccc(C(=O)c3ccccc3)cc1N2 (stereo not drawn)	-58.2	-1.4	79.6*	7.5	3.7	-6.2%
C/C(=N\N(c1ccccc1)c1ccccc1)c1ccco1	3.3	-9.8	58.5*	1.4	14.4	0.1%

Screening data as filed in PubChem.
